Measurements taken from PubChem BioAssay (NCI).
The panel holds about 79,000 compounds, 15% with a hit somewhere; the sample as a whole holds those more often. The source made the active and inactive calls. No stated cut-off is given here; in the data, active means growth inhibition above about 70%; inactive means the rest.

How the values were obtained:
[1] = NCI Yeast Anticancer Drug Screen. Data for the wt1 strain (AID 149);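 further: 0% = growth of vehicle-treated wt1 cultures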; conditions: S. cerevisiae wt1 strain (SPY 50644) growth inhibition, stronger effect = higher value
How it was run: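 Vehicle-normalised growth inhibition; strain wt1; compound exposure.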

[2] = NCI Yeast Anticancer Drug Screen. Data for the rad50EPP+ strain (AID 151);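 further: 0% = growth of vehicle-treated control cultures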; conditions: S. cerevisiae rad50 mutant strain, stronger effect = higher value
How it was run: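 Read-out is yeast growth inhibition relative to vehicle; cells used were the rad50EPP+ strain.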

[3] = NCI Yeast Anticancer Drug Screen. Data for the mgt1 strain (AID 153); conditions: S. cerevisiae mgt1 mutant growth inhibition, stronger effect = higher value
How it was run: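 Measured: inhibition of mgt1 yeast growth by compound, normalized to vehicle-treated cultures.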

[4] = NCI Yeast Anticancer Drug Screen. Data for the rad50 strain (AID 155);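 further: 0% = growth of vehicle-only cultures of the same strain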; conditions: S. cerevisiae rad50 strain growth inhibition, stronger effect = higher value
How it was run: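 A DNA repair-deficient yeast mutant serves as the test organism; compound-induced growth inhibition is calculated against vehicle-treated cells.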

[5] = NCI Yeast Anticancer Drug Screen. Data for the mec2-1 strain (AID 157); conditions: S. cerevisiae mec2-1 strain, stronger effect = higher value
How it was run: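 Using mec2-1 yeast: add compound, measure growth, express inhibition versus vehicle-treated cultures.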

[6] = NCI Yeast Anticancer Drug Screen. Data for the rad14 strain (AID 159);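 further: 0% = growth of vehicle-treated control cultures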; conditions: S. cerevisiae rad14 strain growth inhibition, stronger effect = higher value
How it was run: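 Vehicle-treated cultures served as the baseline for growth inhibition of a DNA repair-mutant yeast strain exposed to each compound.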

[7] = NCI Yeast Anticancer Drug Screen. Data for the sgs1 mgt1 strain (AID 161);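 further: 0% = growth of cultures given vehicle only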; conditions: S. cerevisiae sgs1 mgt1 strain, stronger effect = higher value
How it was run: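 Percent growth inhibition was derived by comparing compound-exposed mutant yeast with vehicle-exposed cultures. The strain carries alterations in DNA damage repair.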

[8] = NCI Yeast Anticancer Drug Screen. Data for the CLN2oe strain (AID 163);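 further: 0% = growth of vehicle-only control cultures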; conditions: S. cerevisiae CLN2oe strain, stronger effect = higher value
How it was run: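 Whole-cell yeast growth assay. A strain engineered for altered cell-cycle control received compound, and inhibition relative to vehicle-treated cultures was recorded.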

[9] = NCI Yeast Anticancer Drug Screen. Data for the cln2 rad14 strain (AID 165);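 further: 0% = growth equal to vehicle treated cultures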; conditions: S. cerevisiae cln2 rad14 strain, stronger effect = higher value
How it was run: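 Yeast strain cln2 rad14, bearing defects in cell cycle control and DNA repair, serves as the test system; values reflect growth inhibition compared with vehicle.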

[10] = NCI Yeast Anticancer Drug Screen. Data for the bub3 strain (AID 167); conditions: S. cerevisiae bub3 mutant strain, stronger effect = higher value
How it was run: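 Inhibition values come from growth of compound-treated mutant yeast normalised to vehicle-treated controls.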

[11] = NCI Yeast Anticancer Drug Screen. Data for the wt2 strain (AID 169);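 further: 0% = growth of vehicle-treated yeast cultures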; conditions: S. cerevisiae wt2 strain growth inhibition, stronger effect = higher value
How it was run: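 Treated yeast vs. vehicle-treated yeast: growth inhibition determined.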

[12] = NCI Yeast Anticancer Drug Screen. Data for the mlh1 strain (AID 171);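 further: 0% = growth of vehicle-treated control cultures of the same strain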; conditions: S. cerevisiae mlh1 strain growth inhibition, stronger effect = higher value
How it was run: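 A yeast strain with a defined genetic lesion serves as the test organism. Cultures receive compound or vehicle, and growth is measured.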

[13] = NCI Yeast Anticancer Drug Screen. Data for the sgs1 strain (AID 173);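 further: 0% = growth of vehicle-only control cultures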; conditions: S. cerevisiae sgs1 mutant, stronger effect = higher value
How it was run: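 A genetically defined yeast mutant is incubated with the test compound, and its growth is compared to that of the same strain given vehicle.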

[14] = NCI Yeast Anticancer Drug Screen. Data for the mlh1 rad18 strain (AID 175); conditions: S. cerevisiae mlh1 rad18 strain growth inhibition, stronger effect = higher value
How it was run: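 Steps: expose repair-defective yeast to compound; measure growth; express inhibition against vehicle-treated controls.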

[15] = NCI Yeast Anticancer Drug Screen. Data for the rad18 strain (AID 177); conditions: S. cerevisiae rad18 mutant growth inhibition, stronger effect = higher value
How it was run: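 Measured value is growth inhibition of a yeast strain bearing a DNA repair alteration, referenced to vehicle-treated cells.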

[16] = at 5.0 µM (retest, dose inferred, filed as 0.5)
[17] = at 50.0 µM (retest, dose inferred, filed as 5.0)

Measured: growth inhibition

Cc1nc2ccc(NCCN(C)C)c3c(=O)c4ccccc4n1c23
inactive: [1]; at 1.2 µM 26% | [1]; at 3.7 µM 25% | [1]; at 11.0 µM 37% | [1]; at 33.0 µM 31% | [1]; at 100.0 µM 26% | [2]; at 1.2 µM 26% | [2]; at 3.7 µM 11% | [2]; at 11.0 µM 40% | [2]; at 33.0 µM 55% | [2]; at 100.0 µM 65% | [3]; at 1.2 µM 27% | [3]; at 3.7 µM 31% | [3]; at 11.0 µM 33% | [3]; at 33.0 µM 27% | [3]; at 100.0 µM 38% | [4]; at 1.2 µM 43% | [4]; at 3.7 µM 50% | [4]; [16] 28% | [4]; at 50.0 µM -1.8% | [5]; at 1.2 µM 25% | [5]; at 3.7 µM 30% | [5]; [16] 16% | [5]; at 11.0 µM 41% | [5]; at 33.0 µM 42% | [5]; [17] 25% | [5]; at 50.0 µM 6.95% | [5]; at 100.0 µM 37% | [6]; at 1.2 µM 6% | [6]; at 3.7 µM 11% | [6]; at 11.0 µM 6% | [6]; at 33.0 µM 12% | [6]; at 100.0 µM 20% | [7]; [16] 1% | [7]; [17] 15% | [7]; at 50.0 µM -6.05% | [8]; at 1.2 µM 5% | [8]; at 3.7 µM 22% | [8]; at 11.0 µM 20% | [8]; at 33.0 µM -2% | [8]; at 100.0 µM 19% | [9]; [16] 10% | [9]; [17] 25% | [9]; at 50.0 µM 10.2% | [10]; at 1.2 µM 5% | [10]; at 3.7 µM 4% | [10]; [16] -10% | [10]; at 11.0 µM 9% | [10]; at 33.0 µM 11% | [10]; [17] 21% | [10]; at 50.0 µM -2.7% | [10]; at 100.0 µM 9% | [11]; at 1.2 µM -32% | [11]; at 3.7 µM -38% | [11]; at 11.0 µM -43% | [11]; at 33.0 µM -39% | [11]; at 100.0 µM -19% | [12]; at 1.2 µM 27% | [12]; at 3.7 µM 31% | [12]; at 11.0 µM 33% | [12]; at 33.0 µM 27% | [12]; at 100.0 µM 38% | [13]; at 1.2 µM 23% | [13]; at 3.7 µM 33% | [13]; at 11.0 µM 24% | [13]; at 33.0 µM 24% | [13]; at 100.0 µM 35% | [14]; [16] 11% | [14]; [17] 43% | [15]; at 1.2 µM 8% | [15]; at 3.7 µM 23% | [15]; at 11.0 µM 29% | [15]; at 33.0 µM 39% | [15]; at 100.0 µM 51%
active: [4]; at 11.0 µM 75% | [4]; at 33.0 µM 89% | [4]; [17] 79% | [4]; at 100.0 µM 92% | [14]; at 50.0 µM 78.9%

CC1(C)CC(=O)C(C(CC(c2ccccc2)c2cc3c(cc2O)OCO3)C2=C(O)CC(C)(C)CC2=O)=C(O)C1 (stereo unspecified)
active: [1]; at 33.0 µM 75% | [1]; at 100.0 µM 85% | [3]; at 33.0 µM 86% | [3]; at 100.0 µM 88% | [4]; at 33.0 µM 77% | [4]; [17] 96% | [4]; at 50.0 µM 94.8% | [4]; at 100.0 µM 83% | [5]; at 33.0 µM 84% | [5]; [17] 97% | [5]; at 50.0 µM 93.5% | [5]; at 100.0 µM 87% | [6]; at 100.0 µM 78% | [7]; [17] 96% | [7]; at 50.0 µM 96.8% | [8]; at 33.0 µM 76% | [8]; at 100.0 µM 87% | [9]; [17] 98% | [9]; at 50.0 µM 95% | [10]; [16] 74% | [10]; [17] 99% | [10]; at 50.0 µM 96% | [10]; at 100.0 µM 82% | [11]; at 33.0 µM 88% | [11]; at 100.0 µM 88% | [12]; at 33.0 µM 82% | [12]; at 100.0 µM 87% | [13]; at 33.0 µM 87% | [13]; at 100.0 µM 87% | [14]; [17] 97% | [14]; at 50.0 µM 95.6% | [15]; at 33.0 µM 82% | [15]; at 100.0 µM 82%
inactive: [1]; at 1.2 µM -84% | [1]; at 3.7 µM -3% | [1]; at 11.0 µM 22% | [2]; at 1.2 µM -2% | [2]; at 3.7 µM -1% | [2]; at 11.0 µM 8% | [2]; at 33.0 µM 18% | [2]; at 100.0 µM 10% | [3]; at 1.2 µM -2% | [3]; at 3.7 µM 1% | [3]; at 11.0 µM 48% | [4]; at 1.2 µM -2% | [4]; at 3.7 µM 1% | [4]; [16] 11% | [4]; at 11.0 µM 33% | [5]; at 1.2 µM -6% | [5]; at 3.7 µM -3% | [5]; [16] 1% | [5]; at 11.0 µM 43% | [6]; at 1.2 µM -1% | [6]; at 3.7 µM 1% | [6]; at 11.0 µM 22% | [6]; at 33.0 µM 68% | [7]; [16] 0% | [8]; at 1.2 µM -5% | [8]; at 3.7 µM -3% | [8]; at 11.0 µM 1% | [9]; [16] 21% | [10]; at 1.2 µM -3% | [10]; at 3.7 µM -9% | [10]; at 11.0 µM -6% | [10]; at 33.0 µM 63% | [11]; at 1.2 µM -4% | [11]; at 3.7 µM -5% | [11]; at 11.0 µM 21% | [12]; at 1.2 µM -2% | [12]; at 3.7 µM -3% | [12]; at 11.0 µM 39% | [13]; at 1.2 µM -1% | [13]; at 3.7 µM 10% | [13]; at 11.0 µM 62% | [14]; [16] 3% | [15]; at 1.2 µM -2% | [15]; at 3.7 µM 5% | [15]; at 11.0 µM 28%
